Experimental data published in the supplement of paper PMC10849652.
Of roughly 7,900 targets only a part is listed; those with a hit were picked by preference. About 0.6% of all pairs of compound and target were hits. Values without a mark were called inactive.

Compound: c1cn2cc(-c3ccc4cn[nH]c4c3)nc(Nc3ccc(N4CCOCC4)cc3)c2n1 [entospletinib]
Assay: log2 fold change, soluble protein after heating vs DMSO (PISA); higher = thermal stabilisation; K562 cells, 10 uM, 30 min; active = over 0.2 and 3.5 SD of the protein, either way, in both replicates (recomputed)
Method in brief: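 K562 cells at 2×10^6 cells/mL were given 10 μM compound for 30 min. Aliquots then went through 3 min of heating across 48°C-58°C, were pooled, and were extracted in PBS with 0.5% NP-40 at 4°C, and the supernatant after 21,000xg for 90 min was quantified by TMTpro 16plex LC-MS/MS with channel sums equalised. Thermal stability relative to control samples, from duplicates, is given as log2 fold change.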

Sequence of UniProt Q9BZL4 (Q9BZL4 whole entry, looked up): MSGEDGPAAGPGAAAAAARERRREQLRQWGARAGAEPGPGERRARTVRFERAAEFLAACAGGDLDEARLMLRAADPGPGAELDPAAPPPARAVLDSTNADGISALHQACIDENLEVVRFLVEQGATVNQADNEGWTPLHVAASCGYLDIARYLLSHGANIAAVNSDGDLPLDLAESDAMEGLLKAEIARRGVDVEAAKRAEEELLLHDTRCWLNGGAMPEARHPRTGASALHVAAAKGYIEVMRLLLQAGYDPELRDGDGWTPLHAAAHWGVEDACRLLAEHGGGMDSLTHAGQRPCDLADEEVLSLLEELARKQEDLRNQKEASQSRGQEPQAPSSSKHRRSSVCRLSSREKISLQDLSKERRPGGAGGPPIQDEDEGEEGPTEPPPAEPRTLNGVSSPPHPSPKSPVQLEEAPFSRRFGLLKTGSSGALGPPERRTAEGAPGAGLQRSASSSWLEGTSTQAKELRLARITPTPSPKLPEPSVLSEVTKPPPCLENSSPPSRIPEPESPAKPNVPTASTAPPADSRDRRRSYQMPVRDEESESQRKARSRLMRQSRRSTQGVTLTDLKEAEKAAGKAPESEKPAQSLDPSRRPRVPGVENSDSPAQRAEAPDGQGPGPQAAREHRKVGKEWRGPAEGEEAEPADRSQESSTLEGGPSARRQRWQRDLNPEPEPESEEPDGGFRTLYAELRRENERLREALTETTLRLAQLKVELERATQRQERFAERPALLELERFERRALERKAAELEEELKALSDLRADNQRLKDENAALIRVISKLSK
Sequence of UniProt Q5VTL8 (Q5VTL8 whole entry, looked up): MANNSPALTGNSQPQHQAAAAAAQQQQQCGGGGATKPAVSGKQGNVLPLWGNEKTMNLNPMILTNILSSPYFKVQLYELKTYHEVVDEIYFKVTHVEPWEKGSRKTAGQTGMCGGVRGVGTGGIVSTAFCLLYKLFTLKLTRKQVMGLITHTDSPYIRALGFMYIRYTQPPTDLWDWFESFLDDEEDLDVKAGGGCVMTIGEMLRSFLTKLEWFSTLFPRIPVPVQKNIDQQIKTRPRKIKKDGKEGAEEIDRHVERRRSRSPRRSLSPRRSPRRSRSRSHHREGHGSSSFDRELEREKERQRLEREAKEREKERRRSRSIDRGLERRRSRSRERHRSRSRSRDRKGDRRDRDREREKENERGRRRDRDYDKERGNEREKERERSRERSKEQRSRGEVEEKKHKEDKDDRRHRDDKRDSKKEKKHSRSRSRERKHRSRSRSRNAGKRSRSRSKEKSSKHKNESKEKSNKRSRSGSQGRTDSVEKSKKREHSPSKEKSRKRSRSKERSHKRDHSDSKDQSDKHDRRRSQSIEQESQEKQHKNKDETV
Sequence of UniProt Q9NP80 (Q9NP80 whole entry, looked up): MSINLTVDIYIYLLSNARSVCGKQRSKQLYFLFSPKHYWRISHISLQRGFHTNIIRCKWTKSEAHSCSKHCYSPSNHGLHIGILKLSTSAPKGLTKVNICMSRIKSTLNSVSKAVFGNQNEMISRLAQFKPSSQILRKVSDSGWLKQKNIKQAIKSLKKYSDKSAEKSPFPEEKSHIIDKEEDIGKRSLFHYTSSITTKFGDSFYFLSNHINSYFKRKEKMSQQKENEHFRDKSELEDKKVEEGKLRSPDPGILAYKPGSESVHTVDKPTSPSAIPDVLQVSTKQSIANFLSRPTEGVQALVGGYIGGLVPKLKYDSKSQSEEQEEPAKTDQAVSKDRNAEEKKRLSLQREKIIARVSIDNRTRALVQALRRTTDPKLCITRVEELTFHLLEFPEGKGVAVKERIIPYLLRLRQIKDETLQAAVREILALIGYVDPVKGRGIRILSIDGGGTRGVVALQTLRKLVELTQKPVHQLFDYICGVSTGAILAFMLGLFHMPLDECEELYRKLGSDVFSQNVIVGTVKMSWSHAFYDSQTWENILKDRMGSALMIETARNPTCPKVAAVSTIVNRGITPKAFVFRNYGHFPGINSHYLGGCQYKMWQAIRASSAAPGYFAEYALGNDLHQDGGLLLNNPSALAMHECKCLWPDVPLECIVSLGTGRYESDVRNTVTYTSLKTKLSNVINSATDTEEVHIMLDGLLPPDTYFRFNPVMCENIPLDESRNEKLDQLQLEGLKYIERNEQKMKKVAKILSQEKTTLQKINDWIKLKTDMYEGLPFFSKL
Sequence of UniProt O60925 (O60925 whole entry, looked up): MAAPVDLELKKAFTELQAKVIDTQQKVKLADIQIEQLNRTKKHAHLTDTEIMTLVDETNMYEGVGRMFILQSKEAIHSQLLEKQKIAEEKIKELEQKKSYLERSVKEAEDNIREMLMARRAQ
Sequence of UniProt P46020 (P46020 whole entry, looked up): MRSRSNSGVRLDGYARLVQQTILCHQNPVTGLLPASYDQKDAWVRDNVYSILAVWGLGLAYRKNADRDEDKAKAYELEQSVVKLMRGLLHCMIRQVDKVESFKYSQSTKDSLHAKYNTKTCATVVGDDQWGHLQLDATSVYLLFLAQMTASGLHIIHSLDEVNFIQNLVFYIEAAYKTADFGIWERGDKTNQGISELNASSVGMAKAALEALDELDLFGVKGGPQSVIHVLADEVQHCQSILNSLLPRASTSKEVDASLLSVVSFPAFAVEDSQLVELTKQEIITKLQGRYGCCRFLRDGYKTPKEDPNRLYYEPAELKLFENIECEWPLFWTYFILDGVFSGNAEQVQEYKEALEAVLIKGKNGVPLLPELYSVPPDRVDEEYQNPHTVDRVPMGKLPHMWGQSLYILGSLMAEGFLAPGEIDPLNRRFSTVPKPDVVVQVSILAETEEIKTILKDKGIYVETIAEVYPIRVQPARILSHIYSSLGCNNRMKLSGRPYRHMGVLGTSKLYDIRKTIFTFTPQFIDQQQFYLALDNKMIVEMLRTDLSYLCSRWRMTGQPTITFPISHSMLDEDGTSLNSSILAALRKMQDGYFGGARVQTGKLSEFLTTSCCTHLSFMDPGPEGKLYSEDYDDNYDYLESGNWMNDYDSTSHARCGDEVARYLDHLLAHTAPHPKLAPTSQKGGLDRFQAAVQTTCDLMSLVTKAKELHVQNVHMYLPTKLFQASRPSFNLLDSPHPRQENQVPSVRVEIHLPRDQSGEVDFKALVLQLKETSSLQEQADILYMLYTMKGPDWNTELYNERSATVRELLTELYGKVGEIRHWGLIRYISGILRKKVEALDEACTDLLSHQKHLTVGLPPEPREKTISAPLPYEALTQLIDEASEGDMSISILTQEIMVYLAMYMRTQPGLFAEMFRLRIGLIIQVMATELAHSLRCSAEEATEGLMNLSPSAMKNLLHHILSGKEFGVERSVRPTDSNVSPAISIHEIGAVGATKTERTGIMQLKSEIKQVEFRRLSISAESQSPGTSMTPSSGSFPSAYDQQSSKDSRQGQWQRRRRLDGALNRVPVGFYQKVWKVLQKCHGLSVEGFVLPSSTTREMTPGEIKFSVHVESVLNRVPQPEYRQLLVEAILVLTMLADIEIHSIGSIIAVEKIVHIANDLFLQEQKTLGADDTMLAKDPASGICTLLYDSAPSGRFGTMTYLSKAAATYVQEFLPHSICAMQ
Sequence of UniProt Q9Y5Y5 (Q9Y5Y5 whole entry, looked up): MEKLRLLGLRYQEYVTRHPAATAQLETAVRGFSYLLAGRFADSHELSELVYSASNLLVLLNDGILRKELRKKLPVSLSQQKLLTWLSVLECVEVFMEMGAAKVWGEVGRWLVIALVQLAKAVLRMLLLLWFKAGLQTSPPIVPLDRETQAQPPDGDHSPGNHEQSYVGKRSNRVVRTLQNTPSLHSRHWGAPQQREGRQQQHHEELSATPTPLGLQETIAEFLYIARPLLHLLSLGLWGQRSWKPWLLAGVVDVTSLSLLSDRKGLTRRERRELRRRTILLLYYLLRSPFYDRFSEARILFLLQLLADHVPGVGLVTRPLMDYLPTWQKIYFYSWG
Sequence of UniProt Q2TAL8 (Q2TAL8 whole entry, looked up): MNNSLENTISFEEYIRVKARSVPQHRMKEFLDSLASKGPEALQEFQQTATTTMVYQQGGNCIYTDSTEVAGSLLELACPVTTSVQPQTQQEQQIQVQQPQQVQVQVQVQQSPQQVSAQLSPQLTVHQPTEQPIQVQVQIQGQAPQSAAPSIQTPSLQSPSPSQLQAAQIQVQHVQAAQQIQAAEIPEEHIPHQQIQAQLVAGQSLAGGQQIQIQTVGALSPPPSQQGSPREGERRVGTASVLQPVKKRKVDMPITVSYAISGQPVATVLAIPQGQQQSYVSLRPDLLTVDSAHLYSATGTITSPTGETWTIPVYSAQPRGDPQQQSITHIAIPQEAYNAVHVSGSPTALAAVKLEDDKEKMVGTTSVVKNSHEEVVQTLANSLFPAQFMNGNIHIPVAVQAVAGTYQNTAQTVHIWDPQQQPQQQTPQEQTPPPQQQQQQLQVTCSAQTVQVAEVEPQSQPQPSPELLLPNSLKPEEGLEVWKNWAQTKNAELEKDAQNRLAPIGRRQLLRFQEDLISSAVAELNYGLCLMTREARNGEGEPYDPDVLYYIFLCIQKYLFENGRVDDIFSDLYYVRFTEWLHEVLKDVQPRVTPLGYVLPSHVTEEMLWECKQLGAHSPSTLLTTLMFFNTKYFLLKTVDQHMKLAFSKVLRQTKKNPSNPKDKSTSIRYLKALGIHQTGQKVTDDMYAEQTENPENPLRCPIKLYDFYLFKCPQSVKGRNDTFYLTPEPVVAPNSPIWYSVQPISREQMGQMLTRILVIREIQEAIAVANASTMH
Sequence of UniProt Q9UG56 (Q9UG56 whole entry, looked up): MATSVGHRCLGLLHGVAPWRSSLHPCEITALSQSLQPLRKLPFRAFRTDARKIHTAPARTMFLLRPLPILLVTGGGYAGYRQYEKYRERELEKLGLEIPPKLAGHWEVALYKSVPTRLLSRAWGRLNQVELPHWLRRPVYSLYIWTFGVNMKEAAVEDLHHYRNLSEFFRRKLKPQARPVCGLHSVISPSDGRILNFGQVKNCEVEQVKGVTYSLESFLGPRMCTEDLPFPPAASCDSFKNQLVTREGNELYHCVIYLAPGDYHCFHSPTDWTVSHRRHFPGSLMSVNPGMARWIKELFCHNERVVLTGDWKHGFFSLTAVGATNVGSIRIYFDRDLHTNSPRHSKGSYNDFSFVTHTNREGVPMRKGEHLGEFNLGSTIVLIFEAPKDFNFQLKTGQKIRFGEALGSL

Target | log2 fold change
QRICH1 (UniProt Q2TAL8) | -0.054
PISD (UniProt Q9UG56) | -0.009
PFDN1 (UniProt O60925) | -0.089
PRPF38B (UniProt Q5VTL8) | 0.032
PNPLA8 (UniProt Q9NP80) | -0.015
PRPF40A (UniProt O75400) | 0.057
PPP4R3B (UniProt Q5MIZ7) | -0.064
PIGH (UniProt Q14442) | -0.034
PEX16 isoform 2 (UniProt Q9Y5Y5) | -0.081
PHKA1 (UniProt P46020) | 0.063
PPP1R12C (UniProt Q9BZL4) | 0.038
POLA2 (UniProt Q14181) | -0.047
PIK3CD (UniProt O00329) | -0.206
PIP4P1 isoform 2 (UniProt Q86T03) | 0.028
